Of roughly 6,500 targets only a part is listed; those with a hit were picked by preference. About 2% of all pairs of compound and target were hits.
Each target was assayed with COC(=O)C#Cc1ccccc1 [methyl 3-phenylpropiolate] (assay: log2 ratio of iodoacetamide-alkyne labeling of the cysteine site, DMSO over compound (competition); higher = stronger covalent engagement of the cysteine by the compound, active = 1 or more). Conditions: 500 µM; treatment time 1 h; system: HEK293T cell lysate.
Method in brief: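 The log2 competition ratio per cysteine is defined as mean reporter intensity in control channels over mean reporter intensity in compound channels. Lysate from HEK293T cells (2 mg/mL) received electrophile (500 µM) or vehicle for 1 h at ambient temperature, followed by iodoacetamide alkyne for 1 h. Samples were clicked to sCIP-TMT reagents, pooled, trypsin-digested overnight at 37 °C, streptavidin-enriched, acid-eluted and run on Orbitrap Eclipse LC-MS/MS with FAIMS, with quantification in FragPipe. Three replicates with duplicate channels were used, and any cysteine quantified in only one replicate was excluded.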

UniProt Q9Y490, sequence (Q9Y490 whole entry, looked up): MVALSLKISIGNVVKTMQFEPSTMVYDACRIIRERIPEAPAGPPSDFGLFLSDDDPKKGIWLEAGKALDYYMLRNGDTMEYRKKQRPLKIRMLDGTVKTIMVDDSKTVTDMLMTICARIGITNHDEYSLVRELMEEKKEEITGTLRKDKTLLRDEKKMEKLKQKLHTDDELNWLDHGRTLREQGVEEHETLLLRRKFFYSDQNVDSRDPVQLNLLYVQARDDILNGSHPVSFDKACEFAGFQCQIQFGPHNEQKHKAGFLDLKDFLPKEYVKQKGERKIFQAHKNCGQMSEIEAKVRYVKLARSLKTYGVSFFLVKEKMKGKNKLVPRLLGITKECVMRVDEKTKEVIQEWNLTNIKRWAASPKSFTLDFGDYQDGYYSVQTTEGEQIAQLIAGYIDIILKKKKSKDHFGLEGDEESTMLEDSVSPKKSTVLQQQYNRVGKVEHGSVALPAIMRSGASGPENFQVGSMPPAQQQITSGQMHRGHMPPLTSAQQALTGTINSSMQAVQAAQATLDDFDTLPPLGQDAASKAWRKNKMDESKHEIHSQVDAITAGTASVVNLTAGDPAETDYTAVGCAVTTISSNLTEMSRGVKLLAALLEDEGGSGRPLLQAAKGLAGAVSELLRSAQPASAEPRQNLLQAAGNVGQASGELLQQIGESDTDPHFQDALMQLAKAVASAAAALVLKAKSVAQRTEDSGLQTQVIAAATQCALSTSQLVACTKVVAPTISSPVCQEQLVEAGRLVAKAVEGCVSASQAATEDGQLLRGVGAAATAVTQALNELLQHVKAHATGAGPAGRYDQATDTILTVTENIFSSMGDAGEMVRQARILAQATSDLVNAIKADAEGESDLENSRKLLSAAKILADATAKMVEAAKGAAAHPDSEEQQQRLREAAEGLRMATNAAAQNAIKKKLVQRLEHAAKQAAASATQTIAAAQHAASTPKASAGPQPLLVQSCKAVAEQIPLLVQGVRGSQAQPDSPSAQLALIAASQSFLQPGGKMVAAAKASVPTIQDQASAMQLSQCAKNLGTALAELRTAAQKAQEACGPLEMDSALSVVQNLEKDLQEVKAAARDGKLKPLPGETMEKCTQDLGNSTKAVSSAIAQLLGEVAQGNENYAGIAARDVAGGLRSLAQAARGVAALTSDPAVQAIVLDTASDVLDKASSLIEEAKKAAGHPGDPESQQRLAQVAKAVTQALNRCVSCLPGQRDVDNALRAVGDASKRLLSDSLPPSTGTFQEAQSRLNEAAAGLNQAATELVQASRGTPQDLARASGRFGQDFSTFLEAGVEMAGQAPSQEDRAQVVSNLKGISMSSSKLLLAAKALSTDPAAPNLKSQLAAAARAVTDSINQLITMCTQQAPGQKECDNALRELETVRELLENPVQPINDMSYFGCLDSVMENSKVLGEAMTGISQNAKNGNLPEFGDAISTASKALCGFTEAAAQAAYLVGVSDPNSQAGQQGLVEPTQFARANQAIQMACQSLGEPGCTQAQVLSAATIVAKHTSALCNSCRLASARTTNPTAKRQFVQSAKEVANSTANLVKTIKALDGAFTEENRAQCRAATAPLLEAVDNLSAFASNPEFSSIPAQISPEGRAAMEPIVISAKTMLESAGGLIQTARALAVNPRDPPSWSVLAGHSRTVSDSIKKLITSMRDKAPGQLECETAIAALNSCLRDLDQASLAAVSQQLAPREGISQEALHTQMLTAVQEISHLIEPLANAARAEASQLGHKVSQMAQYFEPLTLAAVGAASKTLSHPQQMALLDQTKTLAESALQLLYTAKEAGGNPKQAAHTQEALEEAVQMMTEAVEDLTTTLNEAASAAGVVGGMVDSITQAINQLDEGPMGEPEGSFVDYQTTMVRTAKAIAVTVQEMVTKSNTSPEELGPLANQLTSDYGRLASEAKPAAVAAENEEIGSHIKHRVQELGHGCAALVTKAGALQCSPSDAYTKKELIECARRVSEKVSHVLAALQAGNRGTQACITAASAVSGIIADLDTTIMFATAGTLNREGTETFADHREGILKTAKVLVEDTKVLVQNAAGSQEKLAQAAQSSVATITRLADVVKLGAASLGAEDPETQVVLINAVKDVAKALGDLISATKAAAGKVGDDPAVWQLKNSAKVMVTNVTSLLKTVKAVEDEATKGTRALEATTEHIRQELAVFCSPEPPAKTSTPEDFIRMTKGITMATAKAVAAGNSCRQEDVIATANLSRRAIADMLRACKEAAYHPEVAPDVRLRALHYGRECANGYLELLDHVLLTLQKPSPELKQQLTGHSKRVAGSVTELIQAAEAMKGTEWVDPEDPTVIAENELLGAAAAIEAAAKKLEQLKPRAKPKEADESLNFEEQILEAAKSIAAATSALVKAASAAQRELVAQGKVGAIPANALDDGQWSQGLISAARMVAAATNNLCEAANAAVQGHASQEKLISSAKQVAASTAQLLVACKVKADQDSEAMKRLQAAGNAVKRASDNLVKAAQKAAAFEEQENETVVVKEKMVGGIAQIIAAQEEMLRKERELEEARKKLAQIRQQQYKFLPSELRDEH
UniProt Q9C0C2, sequence (Q9C0C2 whole entry, looked up): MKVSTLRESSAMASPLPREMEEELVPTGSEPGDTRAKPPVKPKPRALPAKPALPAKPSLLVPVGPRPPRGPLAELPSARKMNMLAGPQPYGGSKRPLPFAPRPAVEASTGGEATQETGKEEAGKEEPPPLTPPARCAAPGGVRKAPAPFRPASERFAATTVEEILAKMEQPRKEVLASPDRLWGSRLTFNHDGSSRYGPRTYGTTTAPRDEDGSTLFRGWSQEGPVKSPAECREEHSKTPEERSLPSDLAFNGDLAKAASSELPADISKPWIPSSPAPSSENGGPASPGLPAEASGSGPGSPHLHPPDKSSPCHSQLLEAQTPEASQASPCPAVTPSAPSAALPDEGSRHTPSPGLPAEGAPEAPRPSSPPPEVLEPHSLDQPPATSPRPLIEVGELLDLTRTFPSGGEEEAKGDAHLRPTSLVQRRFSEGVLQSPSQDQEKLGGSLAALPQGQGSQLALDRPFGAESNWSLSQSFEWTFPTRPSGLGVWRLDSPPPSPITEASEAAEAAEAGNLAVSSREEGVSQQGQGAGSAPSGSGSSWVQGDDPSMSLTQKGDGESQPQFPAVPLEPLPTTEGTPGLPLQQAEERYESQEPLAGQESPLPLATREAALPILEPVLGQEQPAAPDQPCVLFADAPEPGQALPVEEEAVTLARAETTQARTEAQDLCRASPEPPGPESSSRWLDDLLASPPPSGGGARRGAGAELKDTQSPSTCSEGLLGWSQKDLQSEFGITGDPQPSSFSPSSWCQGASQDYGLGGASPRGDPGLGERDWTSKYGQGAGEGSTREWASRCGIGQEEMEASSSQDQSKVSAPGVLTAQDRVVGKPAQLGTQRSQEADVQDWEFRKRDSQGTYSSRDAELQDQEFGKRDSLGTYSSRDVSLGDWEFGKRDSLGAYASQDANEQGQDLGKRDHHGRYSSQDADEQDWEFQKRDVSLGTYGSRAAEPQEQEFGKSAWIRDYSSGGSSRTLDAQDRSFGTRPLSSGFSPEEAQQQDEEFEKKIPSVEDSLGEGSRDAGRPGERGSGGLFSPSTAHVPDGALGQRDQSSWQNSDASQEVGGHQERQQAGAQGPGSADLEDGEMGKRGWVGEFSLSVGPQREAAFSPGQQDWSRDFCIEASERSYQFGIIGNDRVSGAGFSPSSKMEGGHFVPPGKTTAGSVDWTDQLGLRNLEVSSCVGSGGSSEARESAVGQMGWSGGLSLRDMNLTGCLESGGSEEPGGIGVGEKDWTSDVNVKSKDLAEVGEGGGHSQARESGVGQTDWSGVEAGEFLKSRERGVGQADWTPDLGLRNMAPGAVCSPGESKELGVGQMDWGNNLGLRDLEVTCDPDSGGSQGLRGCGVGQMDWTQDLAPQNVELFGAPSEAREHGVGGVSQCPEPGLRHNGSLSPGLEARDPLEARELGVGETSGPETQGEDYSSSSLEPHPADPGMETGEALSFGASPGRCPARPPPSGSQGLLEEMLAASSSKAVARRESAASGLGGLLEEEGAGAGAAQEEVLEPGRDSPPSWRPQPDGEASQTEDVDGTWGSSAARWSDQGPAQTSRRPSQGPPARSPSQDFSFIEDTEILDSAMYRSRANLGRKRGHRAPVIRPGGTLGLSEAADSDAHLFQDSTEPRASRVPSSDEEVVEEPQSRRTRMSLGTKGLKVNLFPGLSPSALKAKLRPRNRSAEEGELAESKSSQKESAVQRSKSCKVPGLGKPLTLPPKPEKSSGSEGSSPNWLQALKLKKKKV
UniProt Q9UIS9, sequence (Q9UIS9 whole entry, looked up): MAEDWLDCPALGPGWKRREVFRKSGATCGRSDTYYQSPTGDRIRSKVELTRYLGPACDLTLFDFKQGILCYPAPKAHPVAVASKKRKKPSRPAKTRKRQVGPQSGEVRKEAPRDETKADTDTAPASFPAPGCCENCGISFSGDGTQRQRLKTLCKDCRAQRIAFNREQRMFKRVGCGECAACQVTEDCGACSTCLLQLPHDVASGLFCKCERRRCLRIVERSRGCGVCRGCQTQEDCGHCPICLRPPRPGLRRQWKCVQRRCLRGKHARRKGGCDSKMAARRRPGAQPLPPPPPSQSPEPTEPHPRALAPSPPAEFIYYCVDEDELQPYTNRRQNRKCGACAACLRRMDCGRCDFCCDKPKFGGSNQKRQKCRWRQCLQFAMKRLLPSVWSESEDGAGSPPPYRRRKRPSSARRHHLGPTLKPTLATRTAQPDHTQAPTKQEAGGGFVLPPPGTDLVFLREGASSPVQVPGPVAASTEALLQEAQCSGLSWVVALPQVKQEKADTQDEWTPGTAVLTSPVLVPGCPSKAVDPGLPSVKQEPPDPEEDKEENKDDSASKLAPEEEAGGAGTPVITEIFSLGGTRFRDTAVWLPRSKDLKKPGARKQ
UniProt Q9Y3D8, sequence (Q9Y3D8 whole entry): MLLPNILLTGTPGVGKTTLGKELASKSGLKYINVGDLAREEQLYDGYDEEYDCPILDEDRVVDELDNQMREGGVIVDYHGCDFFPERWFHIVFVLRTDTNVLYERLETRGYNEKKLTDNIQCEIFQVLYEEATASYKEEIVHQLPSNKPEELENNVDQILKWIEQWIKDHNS

log2 ratio of iodoacetamide-alkyne labeling, active:
ATXN10 C354 (UniProt Q9UBB4) 1.32
CCDC88C C1520 (UniProt Q9P219) 1.15
UniProt Q9UBD5_C159 1.13

log2 ratio of iodoacetamide-alkyne labeling, inactive:
CD2AP C540 (UniProt Q9Y5K6) 0.456
GPHN C419 (UniProt Q9NQX3) 0.38
NAT10 C486 (UniProt Q9H0A0) 0.0616
TLN1 C2243 (UniProt Q9Y490) 0.0807
RUVBL2 C227 (UniProt Q9Y230) 0.198
MRPL44 C53 (UniProt Q9H9J2) -0.0312
MBD1 C57 (UniProt Q9UIS9) 0.0108
PRR12 C322 (UniProt Q9ULL5) 0.259
AK6 C53 (UniProt Q9Y3D8) 0.109
UniProt Q9BYG3_C269 0.771
MACF1 C5049 (UniProt Q9UPN3) 0.311
PPA2 C161 (UniProt Q9H2U2) -0.42
DLGAP4 C736 (UniProt Q9Y2H0) 0.69
FANCI C56 (UniProt Q9NVI1) 0.281
RDH14 C97 (UniProt Q9HBH5) 0.228
SRRM2 C1480 (UniProt Q9UQ35) 0.319
UPF2 C1107 (UniProt Q9HAU5) 0.18
IKBKG C347 (UniProt Q9Y6K9) 0.397
TNKS1BP1 C1296 (UniProt Q9C0C2) 0.451
